In PubChem BioAssay one finds composite z-score data, which are given here for 35 molecules.

This assay is described as follows: probe aShh binding to arrayed compounds – biochemical, biotinylated probe, 635/667 nm fluorescence, primary screen (AID 1114).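 Further: probe is biotin-labelled aShh protein from a stem cell growth factor screen; measures binding of labelled protein to compounds printed on the slide; score merges feature fluorescence at 667 nm with signal-to-noise.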 Particulars: small-molecule microarray, higher = more signal.
Regarding `COc1ccc([Si](C)(C)[C@@H]2[C@@H](CC(=O)N3CCC[C@H]3CO)O[C@]3(C(=O)N(C)c4c(Br)cc(C)cc43)[C@H]2C)cc1`, the composite z-score is -0.0035. `CN(C)CCCCCCNC(=O)[C@H]1C[C@H]2C(=O)N[C@@H](CCCCN)C(=O)N2[C@H]1c1ccc(O)cc1` showed a composite z-score of 2.1. For the molecule `COCC(=C=CC[C@H](O)c1ccc(OCCO)cc1)C[C@H](O)c1cc(Cl)cc(Cl)c1O`, the composite z-score is 0.678. Turning to `COc1cc(C(O)C2C=CC3C(=O)N(c4ccccc4)C(=O)C3N2Nc2ccc(C#N)cc2)cc(OC)c1OC` (stereo not given), the composite z-score was found to be 0.214.

The molecule `N#Cc1ccc(NN2C(C(O)c3ccc([N+](=O)[O-])cc3)C=CC3C(=O)N(c4ccccc4)C(=O)C32)cc1` (stereo not given) gave a composite z-score of 0.935. In the case of `CC(=O)NCCCC[C@@H]1NC(=O)[C@@H]2C[C@H](C(=O)NCCCCCCNC(=O)CS)[C@H](c3ccc(O)cc3)N2C1=O`, the composite z-score was -0.0643. `CCOC(=O)C[C@H]1[C@H](OC(=O)Cc2ccc3c(c2)OCO3)[C@@H](NC(=O)c2ccc(-c3ccccc3)cc2)c2cc(OCCCO)ccc2N1C(=O)c1ccccc1` displayed a composite z-score of 0.0483. As for `O=C1O[C@@H](c2ccccc2)[C@@H](c2ccccc2)N2[C@@H](c3ccccc3OCCO)[C@]3(C(=O)Nc4ccc(C#CC5(O)CCCCCC5)cc43)[C@@H](C(=O)Nc3nc4ccccc4s3)[C@H]12`, the composite z-score is -0.0685. `Cc1ccccc1C(O)C1C=CC2C(=O)N(C)C(=O)C2N1N1CCCCC1` (stereo not given) displayed a composite z-score of 0.254. The molecule `COCCOC(=O)N1C(=O)[C@@]2(c3ccccc31)[C@H](C(=O)Nc1nc3ccccc3s1)[C@H]1C(=O)O[C@H](c3ccccc3)[C@H](c3ccccc3)N1[C@@H]2c1ccc(OCCO)cc1` showed a composite z-score of -0.0626. As for `CC(C)C[C@@H]1NC(=O)[C@H]2C[C@@H](C(=O)NCCCCCNC(=O)CS)[C@@H](c3cccc(OCCO)c3)N2C1=O`, the figure is -0.358. As for `COc1ccc(C#Cc2ccc3c(c2)[C@]2(C(=O)N3)[C@H](c3ccc(O)cc3)N3[C@H](c4ccccc4)[C@H](c4ccccc4)OC(=O)[C@H]3[C@@H]2C(=O)NC[C@H](O)c2ccccc2)cc1`, the figure is -0.138; as for `O=C1OCC=C[C@H]2OC34C=CCN(c5ccc(Cl)cc5)C(=O)[C@H]3N(CCCCCCO)C(=O)[C@@H]4[C@@H]12` (stereo not given in full), 0.0062; as for `C=CCOC(=O)[C@H]1[C@@H]2C(=O)O[C@@H](c3ccccc3)[C@@H](c3ccccc3)N2[C@@H](c2ccc(OCCOC(=O)[C@@H]3C[C@@H]4C(=O)N5CCC[C@H]5C(=O)N4[C@@H]3c3ccc(O)cc3)cc2)[C@]12C(=O)Nc1ccccc12`, 0.0121.

For the molecule `CCCC[C@H]1OB(O)C[C@H]2C1=C(C)C[C@H]1C(=O)N(Cc3ccccc3)C(=O)[C@H]12`, the composite z-score is -0.0396. For `CCCC[C@@H]1C[C@H]1[C@@H](NC(=O)c1ccc(-c2ccccc2)cc1)c1ccc(-c2ccccc2)cc1`, the composite z-score came out at 1.37. In turn, `COCC(=C=CC[C@@H](O)c1ccc(CO)o1)CCO` registered a composite z-score of -0.217. As for `Cc1ccc(S[C@]2(C(=O)NCc3ccccc3)CC(=O)N(Cc3ccccc3Cl)[C@@H]2c2ccc(CO)cc2I)cc1`, the figure is -0.426; as for `CC=CC(O)C1C=CC2C(=O)N(c3ccccc3)C(=O)C2N1Nc1ccc(C(C)C)cc1` (stereo not given), 0.0469. The result for `COCCOC(=O)N1C(=O)[C@@]2(c3ccccc31)[C@H](C(=O)NC[C@H](O)c1ccccc1)[C@H]1C(=O)O[C@H](c3ccccc3)[C@H](c3ccccc3)N1[C@@H]2c1ccc(OCCO)cc1` reads 0.0723. As for `[N-]=[N+]=NCc1ccccc1C[C@@]1(C(=O)NCC(O)CO)N=C(c2ccc(OCCCO)cc2)O[C@@H]1c1ccccc1CN=[N+]=[N-]` (stereo not given in full), the figure is 0.269; as for `COc1ccc(C#Cc2ccc3c(c2)[C@]2(C(=O)N3)[C@H](C(=O)NC[C@H](O)c3ccccc3)[C@H]3C(=O)O[C@H](c4ccccc4)[C@H](c4ccccc4)N3[C@@H]2c2ccccc2OCCO)cc1`, 0.232; as for `COC(=O)[C@@]1(Cc2ccccc2)[C@H]2c3cc(C(=O)N(C)C)n(Cc4cc(C)n(C)n4)c3C[C@H]2CN1C(=O)c1ccccc1`, -0.465. In turn, `C#CCN(C(/C=C/c1ccccc1)CO)C(C(=O)O)c1ccccc1` (stereo not given) had a composite z-score of -0.2. Take `COc1ccc([Si](C)(C)[C@@H]2[C@@H](CCn3cc([C@H](O)c4ccccc4)nn3)O[C@]3(C(=O)N(Cc4cccc(N5CCOC5=O)c4)c4ccccc43)[C@H]2C)cc1`: the composite z-score was -0.117.

As for `Cc1ccc(S[C@]2(C(=O)O)CC(=O)N(C3Cc4ccccc4C3)[C@@H]2c2ccc(CO)cc2I)cc1`, the composite z-score was -0.156. Turning to `CCOC(=O)C[C@H]1[C@H](OC(=O)c2ccc(-c3ccccc3)cc2)[C@@H](NC(=O)Cc2ccc(OC)cc2)c2cc(OCCCO)ccc2N1C(=O)c1ccc2ccccc2n1`, the composite z-score was -0.282.

`COc1ccc([Si](C)(C)[C@@H]2[C@@H](CC(=O)N(CCO)Cc3ccccc3)O[C@]3(C(=O)N(C)c4ccccc43)[C@H]2C)cc1` showed a composite z-score of 0.366. `O=c1cccc(C=Cc2ccccc2)o1` showed a composite z-score of 0.147. Molecule `O=C1OCC=C[C@H]2OC34C=CCN(c5ccc6ccccc6c5)C(=O)[C@H]3N(CCCO)C(=O)[C@@H]4[C@@H]12` (stereo not given in full) gave a composite z-score of -0.15. In turn, `COCCOC(=O)N1C(=O)[C@@]2(c3cc(C#CC4=CCCCC4)ccc31)[C@H](C(=O)N1CCc3cc(OC)c(OC)cc3C1)[C@H]1C(=O)O[C@H](c3ccccc3)[C@H](c3ccccc3)N1[C@@H]2c1ccccc1OCCO` had a composite z-score of -0.153. `COCCOC(=O)N1C(=O)[C@@]2(c3cc(C#CCC(C(=O)OC)C(=O)OC)ccc31)[C@H](c1ccccc1OCCO)N1[C@H](c3ccccc3)[C@H](c3ccccc3)OC(=O)[C@H]1[C@@H]2C(N)=O` displayed a composite z-score of -0.0055.

In turn, `CC(C)OC(=O)CC(=O)CC(O)c1ccc(C#N)cc1` (stereo not given) registered a composite z-score of -0.156. For the molecule `COC(=O)[C@@]1(Cc2ccc(OC)cc2)[C@H]2c3cc(C(=O)N(C)C)n(Cc4c(OC)[nH]cc(C)c4=O)c3C[C@H]2CN1C(=O)c1ccccc1`, the composite z-score was -0.352. Molecule `O=C1C[C@@](C(=O)NC2CC2)(c2ccc([N+](=O)[O-])cc2)[C@@H](c2ccc(CO)cc2)N1CC12CC3CC(CC(C3)C1)C2` yielded a composite z-score of -0.147.
